According to publication PMC5540273 (PLoS ONE, 2017):

Legend:
Conditions in all cases: concentration: 1 μM, replicates: in singlicate; n = 1
[1] = system: TYK2(JH2domain-pseudokinase)
[2] = system: TYRO3
[3] = system: ULK1
[4] = system: ULK2
[5] = system: ULK3
[6] = system: T1, VEGFR2
T1 construct: gene KDR

[7] = system: T2, VPS34
T2 construct: gene PIK3C3

[8] = system: VRK2
[9] = system: WEE1
[10] = system: WEE2
[11] = system: WNK1
[12] = system: WNK2
[13] = system: WNK3
[14] = system: WNK4
[15] = system: T3, YANK1
T3 construct: gene STK32A

[16] = system: T4, YANK2
T4 construct: gene STK32B

[17] = system: T5, YANK3
T5 construct: gene STK32C

[18] = system: T6, YES
T6 construct: gene YES1

[19] = system: T7, YSK1
T7 construct: gene STK25

[20] = system: T8, YSK4
T8 construct: gene MAP3K19
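Also: KINOMEscan kinase panel screen.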

Compound	%Inh [1]	%Inh [2]	%Inh [3]	%Inh [4]	%Inh [5]	%Inh [6]	%Inh [7]	%Inh [8]	%Inh [9]	%Inh [10]	%Inh [11]	%Inh [12]	%Inh [13]	%Inh [14]	%Inh [15]	%Inh [16]	%Inh [17]	%Inh [18]	%Inh [19]	%Inh [20]
Cn1cc(-c2ccc3c(c2)CCN3C(=O)Cc2cc(F)cc(F)c2F)c2c(N)ncnc21 [GSK2634140]	44%	0%	14%	0%	4%	0%	16%	27%	0%	14%	13%	8%	23%	14%	29%	13%	0%	15%	23%	96.7%
O=C(Nc1n[nH]c2nc(-c3ccccc3O)ccc12)C1CC1 [SB-711880]	6%	0%	0%	0%	16%	0%	0%	0%	0%	79%	0%	30%	0%	0%	0%	0%	0%	0%	0%	70%
Cc1ccc(-c2ccc3occ(-c4ccc(S(C)=O)cc4)c3c2)nn1 (centres unmarked)	18%	0%	0%	0%	0%	0%	61%	0%	0%	0%	0%	18%	0%	0%	0%	1%	24%	0%	1%	4%
CS(=O)(=O)c1cccc(CNc2nc(Nc3ccc4c(c3)CCC(=O)N4)ncc2C(F)(F)F)c1	0%	0%	69%	70%	66%	68%	0%	0%	0%	0%	0%	0%	0%	0%	0%	0%	0%	0%	0%	99%
CC(C)NCC(Cc1ccccc1)NC(=O)c1cc(Br)c(-c2ccnc3[nH]ccc23)s1.Cl.Cl (centres unmarked) [GSK1383281]	22%	0%	0%	0%	1%	33%	0%	2%	6%	0%	0%	0%	0%	18%	21%	0%	0%	0%	40%	83%
CN1CCN(Cc2ccc(NC(=O)Nc3ccc(N(C)c4ccnc(Nc5ccc(CS(C)(=O)=O)cc5)n4)cc3)cc2)CC1.Cl [GW827654]	87%	35%	0%	51%	95.9%	99.9%	42%	65%	0%	27%	36%	45%	42%	0%	19%	0%	6%	0%	7%	100%
Cc1nn2c(=O)cc(N3CCO[C@H](C)C3)nc2n1Cc1cccc(Cl)c1Cl [GSK2373693]	18%	15%	78%	0%	14%	0%	96.5%	0%	0%	0%	4%	18%	5%	0%	2%	0%	14%	14%	0%	56%
Cl.Cl.NCC(NC(=O)c1cc(-c2cccnc2)c(-c2ccnc3[nH]ccc23)s1)c1ccccc1 (centres unmarked) [GSK1323434]	37%	0%	4%	0%	0%	0%	45%	15%	8%	13%	2%	0%	80%	50%	26%	0%	14%	18%	17%	84%
COc1cccc2c(-c3ccncc3)c(-c3ccc(F)cc3)nn12 [GW468513]	67%	0%	3%	0%	0%	0%	10%	12%	4%	0%	0%	0%	31%	24%	65%	72%	72%	15%	4%	6%
O=C(O)C(F)(F)F.O=c1[nH]ccc2nc(N[C@@H]3CCNC3)nc(Nc3ccc4c(c3)S(=O)(=O)CC4)c12 [GSK2181306]	57%	2%	99.9%	99.5%	98.6%	36%	88%	89%	18%	0%	0%	29%	0%	0%	70%	0%	8%	20%	97.4%	99.7%
Cl.N#CCc1ccc(Nc2nccc(Nc3ccc(Oc4ccccc4)cc3)n2)cc1 [GW639905]	72%	36%	23%	0%	15%	0%	0%	24%	0%	0%	15%	0%	28%	6%	3%	0%	10%	74%	0%	41%
CCOc1nccc(-c2c(-c3ccc(F)cc3)ncn2C2CCNCC2)n1 [SB-249175]	36%	15%	28%	34%	26%	13%	24%	51%	0%	18%	25%	4%	4%	0%	52%	36%	0%	0%	2%	37%
CCNc1nccc(-c2c(-c3ccc(F)cc3)ncn2C2CCN(C)CC2)n1	0%	26%	0%	0%	0%	0%	0%	0%	0%	0%	0%	0%	0%	0%	0%	0%	0%	3%	5%	0%
Nc1ncc(-c2ccc3nccc(-c4ccncc4)c3c2)cc1S(=O)(=O)N1CCCCC1 [GSK1693850]	12%	0%	0%	0%	10%	18%	95.5%	2%	0%	0%	1%	4%	13%	64%	5%	0%	0%	10%	13%	69%
COc1cccc(-c2nc(-c3ccccc3)[nH]c2-c2ccncc2)c1 [SB-610250]	93.1%	0%	8%	0%	28%	0%	0%	43%	9%	0%	9%	0%	33%	29%	10%	4%	0%	8%	100%	100%
Cn1cc(-c2cnc(N)c3c(-c4ccc5c(c4)CCN5C(=O)Cc4ccccc4)csc23)cn1 [GSK2593074]	0%	63%	0%	0%	0%	65%	0%	0%	3%	5%	0%	0%	0%	0%	0%	0%	0%	55%	6%	43%
COc1cccc(CC(=O)N2CCc3cc(-c4cn(C)c5ncnc(N)c45)ccc32)c1 [GSK2608899]	39%	0%	5%	5%	17%	64%	0%	0%	0%	0%	21%	52%	54%	12%	13%	0%	8%	16%	17%	96.9%
CN(C)CCNS(=O)(=O)c1ccc(-c2ccnc3[nH]ccc23)cc1 [GSK977620]	26%	3%	73%	0%	27%	0%	57%	0%	35%	0%	0%	0%	0%	0%	21%	0%	27%	16%	78%	88%
O=C(Nc1n[nH]c2nc(-c3ccccc3)ccc12)C1CC1 [SB-708999]	29%	6%	11%	3%	9%	0%	14%	47%	0%	0%	15%	37%	36%	60%	0%	0%	28%	1%	0%	93.9%
O=C(O)C(F)(F)F.O=c1[nH]ccc2nc(N[C@@H]3CCNC3)nc(Nc3cc(Cl)cc(Cl)c3)c12 [GSK2188764]	28%	0%	99.8%	99.9%	97.4%	15%	78%	94%	0%	0%	8%	26%	30%	0%	40%	0%	9%	12%	82%	99.7%

Compound	%Inh [1]	%Inh [2]	%Inh [3]	%Inh [4]	%Inh [5]	%Inh [6]	%Inh [7]	%Inh [8]	%Inh [9]	%Inh [10]	%Inh [11]	%Inh [12]	%Inh [13]	%Inh [14]	%Inh [15]	%Inh [16]	%Inh [17]	%Inh [18]	%Inh [19]	%Inh [20]
COC(=O)Nc1nc2ccc(Oc3ccc(CC(=O)Nc4cc(C(F)(F)F)ccc4F)cc3)cc2[nH]1 [GW680903]	24%	0%	0%	0%	0%	63%	0%	13%	1%	0%	0%	4%	21%	48%	9%	0%	0%	8%	3%	42%
CN(c1ccc(F)c(NC(=O)c2cccc(OC(C)(C)C#N)c2Cl)c1)c1ccc2nc(NC(=O)C3CC3)sc2n1	0%	14%	2%	0%	4%	91.9%	0%	0%	0%	17%	0%	19%	0%	0%	0%	0%	0%	91.4%	0%	20%
Cc1cc(-c2ccnc(Nc3cccc(C#N)c3)n2)cc(C)c1O [GSK1440913]	99.4%	23%	1%	0%	54%	6%	70%	3%	0%	2%	7%	0%	4%	26%	7%	0%	13%	19%	4%	97%
N#CC1(c2cccc(C(=O)Nc3cccc(Oc4ccc5nc(NC(=O)C6CC6)sc5n4)c3)c2)CC1	0%	53%	0%	0%	0%	99.7%	0%	19%	0%	5%	6%	0%	0%	0%	0%	9%	0%	98.7%	37%	98.9%
Cc1cccc(Nc2nc(N[C@H]3CCCC[C@H]3N)ncc2C(N)=O)c1.Cl [GSK986310]	19%	21%	72%	80%	43%	0%	56%	0%	41%	8%	9%	30%	32%	0%	50%	46%	51%	44%	54%	82%
CC(=O)Nc1cn2nc(Oc3cccc(NC(=O)c4cccc(C(F)(F)F)c4)c3)ccc2n1	0%	33%	0%	0%	0%	99.4%	24%	8%	21%	0%	0%	0%	0%	0%	0%	0%	0%	96.2%	0%	99.9%
CCNC(=O)/C=C/c1n[nH]c2cc(Sc3ccccc3C(=O)NC)ccc12	0%	0%	10%	36%	1%	99.9%	0%	14%	14%	0%	0%	5%	0%	10%	17%	0%	0%	20%	0%	86%
c1ccc(Oc2ccc(Nc3ccnc4cc(-c5ccc(CN6CCCCC6)o5)ccc34)cc2)nc1 [GW567143]	17%	26%	0%	0%	15%	24%	0%	14%	8%	13%	2%	39%	24%	25%	0%	0%	17%	51%	0%	32%
COc1ccc(C)c(Nc2ccnc(Nc3ccc(-c4cnc[nH]4)cc3)n2)c1.Cl [GW784041]	0%	44%	0%	0%	6%	0%	54%	0%	0%	8%	0%	0%	0%	0%	0%	0%	0%	29%	0%	7%
CN(C)CCOc1ccc(-c2cc(-c3ccc(Cl)c(O)c3)c(-c3ccncc3)[nH]2)cc1.Cl.Cl [SB-684387]	18%	6%	6%	8%	14%	21%	16%	45%	7%	0%	11%	21%	47%	33%	26%	28%	0%	55%	13%	27%
Cc1cccc(Nc2nc(NCCN)ncc2C(N)=O)c1 [GSK1292139]	95.8%	0%	64%	78%	41%	3%	0%	18%	0%	26%	7%	0%	31%	15%	9%	0%	0%	6%	31%	88%
COC(=O)Nc1nc2ccc(Oc3ccc(NC(=O)Nc4cc(C(F)(F)F)ccc4F)cc3)cc2[nH]1.Cl [GW654607]	1%	66%	15%	0%	58%	92.3%	0%	0%	31%	0%	25%	27%	26%	15%	21%	0%	100%	48%	25%	97.2%
O=C(Nc1n[nH]c2cc(-c3cccs3)ccc12)C1CC1 [SB-731284]	63%	0%	39%	15%	7%	57%	16%	0%	0%	0%	40%	0%	0%	0%	19%	0%	0%	0%	0%	94%
CN(c1ccc(NC(=O)N2CCN(CCCN3CCOCC3)CC2)cc1)c1ccnc(Nc2ccc(CS(C)(=O)=O)cc2)n1.Cl [GW830899]	22%	8%	0%	0%	0%	52%	0%	0%	3%	79%	0%	0%	0%	0%	0%	0%	0%	4%	0%	81%
Nc1cccc(-c2ccc3c(N)n[nH]c3c2)c1 [GSK2193613]	0%	0%	6%	0%	3%	0%	21%	30%	5%	10%	6%	0%	7%	0%	9%	0%	25%	0%	22%	96.4%
CN(c1ccc2c(c1)nc(NCc1ccccc1)n2C)c1ccnc(Nc2ccc(CS(C)(=O)=O)cc2)n1.Cl [GW811603]	0%	0%	0%	16%	9%	99.5%	40%	100%	0%	29%	0%	2%	11%	0%	0%	0%	0%	0%	0%	97.3%
COc1ccc(NC(=O)c2ccoc2)cc1-c1ccc(C(=O)NCC2CC2)cc1 [GW810437]	34%	12%	34%	28%	41%	0%	11%	0%	7%	13%	9%	0%	12%	0%	0%	13%	12%	0%	0%	34%
COC(=O)Nc1nc2cc(Oc3ccc(NC(=O)Nc4cccc(SC)c4)cc3)ccc2[nH]1.Cl [GW697999]	20%	0%	14%	0%	21%	77%	18%	26%	28%	11%	0%	3%	29%	27%	14%	0%	0%	29%	3%	85%
CC(C)c1nc(-c2cccc(NS(=O)(=O)c3c(F)cccc3F)c2)c(-c2ccnc(Nc3ccc(N4CCOCC4)nc3)n2)s1.Cl [GSK1723980]	60%	72%	22%	13%	93.5%	91%	0%	0%	18%	0%	3%	0%	5%	4%	15%	9%	19%	99.7%	1%	91.8%
Cc1ccc(NC(=O)c2ccnc(N3CCCCC3)c2)cc1-c1ccc(C(=O)NCC2CC2)cc1 [GW775610]	0%	0%	0%	0%	0%	0%	0%	100%	0%	37%	0%	9%	0%	0%	0%	10%	0%	0%	0%	0%
